Our source for the growth values is PubChem BioAssay (NCI).

Each structure is given as a SMILES string. About 83,000 compounds went through this panel and 20% of them were active in at least one assay; those are over-represented in the sample as a whole.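 Negative percent growth values reflect cell death: -40 means 40% of the cells present at the start died, and -100 means all died.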 A number with no mark means an inactive call. Active and inactive are the calls of the source.

In the test the test system is HCT-15 colon. The test can be described thus: NCI-60 one-dose screen, 48 h (100 = growth as untreated, 0 = no growth, -100 = all killed). The note with it: 10 µM unless noted. As to the method: Growth inhibition of the HCT-15 human tumor cell line is measured as a screen for anti-cancer activity. Cells are grown in 96 well plates and exposed to the test compound for 48 hours. Compounds are tested at a single concentration, which is 10^-5 M for most compounds. The reported endpoint is percent growth (GI% or GIPRCNT), where numbers from 0 - 100% represent growth inhibition, and numbers from -100% - 0 represent cell death. For example, a value of 40 represents 60% growth inhibition. A value of 0 means no net growth occurred over the course of the experiment. A value of -40 indicates 40% of cells at the beginning of the experiment died by the end of the experiment. A value of -100 means all cells are dead at the end of the experiment.
NCI-60 Human Tumor Cell Lines Screen was performed using the standard one-dose NCI protocol, which is described in more detail at https://dtp.cancer.gov/discovery_development/nci-60/default.htm.
Compounds with GIPRCNT values below 10 were considered active. Activity score was based on GIPRCNT using the following formula: […]
Score is 0 for GIPRCNT values of 100 or above, 50 for GIPRCNT values of 0, and 100 for GIPRCNT values of -100.
As for `C#CCOc1ccc(C(Nc2ccc(Cl)cc2)c2nnnn2C2CCCCC2)cc1` (stereo not given), the growth is 80%.
To `O=C1c2c(c3c4cccnc4[nH]c3c3ccc4ccccc4c23)C(=O)N1CCN1CCCCC1` belongs 45.5%; to `C=C1C(=O)O[C@@H]2C[C@@H](C)CCC(=O)[C@](C)(OC(C)=O)C[C@H](OC(=O)/C(C)=C\C)[C@@H]12`, 60.9%; to `CC[C@@](C)(NC(=O)C(C)(C)NC(=O)[C@@H](NC(=O)[C@@H]1CCCN1C(=O)C(C)(C)NC(=O)[C@H](CC(C)C)NC(=O)CNC(=O)C(C)(C)NC(=O)[C@@H](NC(=O)C(C)(C)NC(=O)[C@H](CCC(N)=O)NC(=O)[C@H](C)NC(=O)C(C)(C)NC(=O)[C@H](C)NC(=O)C(C)(C)NC(=O)[C@@H]1CCCN1C(=O)C(C)(C)NC(C)=O)C(C)C)C(C)C)C(=O)N[C@@H](CCC(N)=O)C(=O)N[C@@H](CCC(N)=O)C(=O)N[C@H](CO)Cc1ccccc1`, 98% [4.25 µM].
For `N/C(=N\c1nc2c(Cl)cccc2s1)C(Cl)(Cl)Cl`, the growth was 81.3%.
To `COc1ccc(Cn2cc3c(c2-c2ccccc2)CCCc2cnoc2-3)cc1[N+](=O)[O-]` belongs 27.3%; to `O=C(Nc1cc(Cl)cc(Cl)c1)Nc1ccc2oc(=O)ccc2c1`, 8.08% (active); to `COc1ccccc1/C=C/C=N/NC1=NC2C(S1)N(C)C(=O)N2c1ccccc1` (stereo not given), 12.1%.
On to `O=C(CN1C(=O)S/C(=C\c2ccccc2)C1=O)Nc1ccc(C(=O)/C=C/c2cc3ccccc3nc2Cl)cc1`, for which the growth is 88.5%.
For the compound `O=C(NCCCCCCNC(=O)c1c2c(nc3ccccc13)-c1cccnc1SC2)c1c2c(nc3ccccc13)-c1cccnc1SC2`, the growth was 74.8%.
Turning to `Oc1ccc(CSc2nnc(-c3ccc(Oc4ccccc4)cc3)o2)c2cccnc12`, the growth is 9.07% (active).
To `O=C(COc1ccc(C2SCC(=O)N2c2ccccc2)cc1)c1ccccc1` (stereo not given) belongs 97.2%; to `O=C1c2cc(Br)ccc2-n2c1nc1cc(Br)ccc1c2=O`, 64.8%; to `CCNC(=O)Oc1ccc(/C(=C(/C)c2ccc(Cl)cc2)c2ccc(OCCN3CCCC3)cc2)cc1`, 60.5%.
Regarding `O=S(=O)(Nc1cc(Cl)c(F)c(Cl)c1)c1ccc(-c2cnc(C3CC3)o2)cc1`, the growth is 35.2%.
To `CN1CCN(c2ccc3c(C(N)=O)c(NC(=O)c4ccc(C(C)(C)C)cc4)sc3c2)CC1` belongs 16.4%; to `Nc1ccc(-c2nnc(SCc3ccc(O)c4ncccc34)n2-c2ccccc2)cc1`, 11.3%; to `COc1cc(CNC(=O)Cc2ccccc2[N+](=O)[O-])ccc1OCC(=O)NO`, 105%.
Take `C=CCn1c(SCC(=O)Nc2cccc(C(=O)/C=C/c3ccccc3)c2)nc2ccccc2c1=O`: the growth is 57.9%.
As for `CC(C)Sc1nc(NC2CC2)c(C#N)c(-c2ccccc2)n1`, the growth was 92.4%.
For `CCOC(=O)c1c(NC(=O)c2cccc(C(F)(F)F)c2)sc2c(CN3CCN(C)CC3)c(O)ccc12`, the growth was -82.3% (active).
To `COc1cc(/C=C/C(=O)c2ccc(NC(=O)COc3cccc4cccnc34)cc2)cc(OC)c1OC` belongs 50.3%; to `IP(CCCSc1n(Cc2ccc3ccccc3c2)c(-c2ccccc2)c(-c2ccccc2)[n+]1Cc1ccc2ccccc2c1)(c1ccccc1)(c1ccccc1)c1ccccc1`, 94.5%.
To `N#Cc1c(-c2cccs2)cc(-c2cnccn2)nc1SCC(=O)NNC(=S)Nc1ccc(F)cc1` belongs 102%.
For `COc1cc2c3c(n(CCCNC4CCC4)c(=O)c2cc1OC)-c1cc2c(cc1C3=O)OCO2`, the growth is -53% (active).
With `Cc1ccc(S(=O)(=O)N/N=C/c2cn(-c3ccc(F)cc3)nc2-c2ccc(S(C)(=O)=O)cc2)cc1`, the growth is 99.4%.
To `C=CCn1c(SCC(=O)Nc2cccc(C(=O)/C=C/c3ccccc3Cl)c2)nc2ccccc2c1=O` belongs 75.4%.
To `Clc1ccc(-c2csc(Nc3cccc(Nc4csc(-c5ccc(Cl)cc5)n4)c3)n2)cc1` belongs 56.5%; to `COc1ccc(/C=N/Nc2nc(N/N=C/c3ccc(OC)cc3O)nc(N3CCOCC3)n2)c(O)c1`, 3.39% (active); to `Cn1nc(Nc2ccccc2)c(C(=O)NN)c1N`, 97.8%.
To `Nc1nc(-c2cccc([N+](=O)[O-])c2)c(N=Nc2ccccc2[N+](=O)[O-])s1` belongs 43.8%.
On to `C[C@H]1[C@H](C)CC[C@]2(COC(=O)c3cccnc3)CC[C@]3(C)C(=CC[C@@H]4[C@@]5(C)CCCNC(C)(C)[C@@H]5CC[C@]43C)[C@H]12`, for which the growth was 39.5%.
As to `COc1cc(/C=C2\SC(=O)NC2=O)ccc1OCC(=O)Nc1ccc(C(=O)/C=C/c2cc3ccccc3nc2Cl)cc1`, the growth is 89.7%.
On to `Cc1ccc(NC(=O)N[C@@H](Cc2cc(F)cc(F)c2)C(=O)NC2C(=O)N3CCC[C@H]3C(=O)N3CCCC[C@H]3C(=O)N[C@@H](C)C(=O)N3C[C@H](C)C[C@H]3C(=O)O[C@H]2C)c(F)c1` (stereo not given in full), for which the growth was 14.1%.
To `CCOC(=O)c1c(Nc2ccccc2)nn2c(-c3ccc(Br)cc3)ccnc12` belongs 66.4%; to `CCC(CC)N1C(=O)/C(=c2\sc3n(c2=O)C2C(NN=3)N(CC)C(=O)N2CC)c2ccccc21` (stereo not given), 10.4%; to `Oc1ccc(-c2nnc(SCc3ccc(O)c4ncccc34)o2)cc1`, 7.43% (active).
To `O=c1[nH]c(CCl)nc2c1cnn2-c1ccccc1` belongs 99.9%; to `O=C(CCCCCCN1CC(=O)N2[C@@H](c3ccccc3)c3[nH]c4ccccc4c3C[C@H]2C1=O)NO`, 91.4%; to `CC(=O)NC(C)(C)C(=O)N1CCC[C@H]1C(=O)NC(C)(C)C(=O)N[C@@H](C)C(=O)NC(C)(C)C(=O)N[C@@H](C)C(=O)N[C@@H](CCC(N)=O)C(=O)NC(C)(C)C(=O)N[C@H](C(=O)NC(C)(C)C(=O)NCC(=O)N[C@@H](CC(C)C)C(=O)NC(C)(C)C(=O)N1CCC[C@H]1C(=O)N[C@H](C(=O)NC(C)(C)C(=O)NC(C)(C)C(=O)N[C@@H](CCC(N)=O)C(=O)N[C@@H](CCC(N)=O)C(=O)N[C@H](CO)Cc1ccccc1)C(C)C)C(C)C`, 101% [4.25 µM].
